Assay results reported in PubChem BioAssay.
Activity calls are given as the source filed them.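 The calls were made as follows, unless noted: active = NADPH fluorescence slope more negative than the mean of all samples by about 3 SD, 99.7% confidence; inactive = the rest.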

How the values were obtained:
[1] = inhibitors of TNFa-induced NFkB p65 translocation, primary screen, imaging, HUVEC, MLSMR starter and 10KST1 sets (AID 438;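 active = inhibition above 20% together with a positive visual image hit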;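 also: compound added about 3h40 before a 20 min TNFalpha stimulation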;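 as to inhibition: signal is the nuclear over cytoplasmic p65 intensity ratio per well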); details: HUVEC TNFa-induced p65 nuclear translocation; cell count: measured here: nuclei count (cytotoxicity indicator), at 2.08 µM; inhibition: at 2 µM, stronger effect = higher value, 0% TNFa-plus-vehicle, 100% no-TNFa wells
[2] = inhibitors of mutant huntingtin aggregation, primary screen, imaging, exon1htt(103Q)mCFP cells, high-content imaging (AID 483;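 active = visual image review flags a hit and inhibition of aggregation exceeds 20%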;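 also: compound exposure lasted 3 days before fixation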;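 as to nuclei count: percent of the per-plate median nuclei count of sample wells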); details: exon1htt(103Q)mCFP cell line, aggregate imaging, at 2 µM; inhibition of aggregation: stronger effect = higher value; nuclei count: measured here: cell count, toxicity
[3] = inhibitors of E-selectin induction by TNFa, primary screen, imaging, HUVEC, immunofluorescence, MLSMR starter and 10KST1 sets (AID 487;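 active = visually confirmed hit in the image check and inhibition above 20%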;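 as to inhibition: signal is fraction of cell area covered by stained E-selectin grains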;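 as to nuclei count: 100% = median nuclei count of all wells on the same plate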); details: HUVEC TNFalpha-induced E-selectin immunofluorescence imaging, at 2 µM; inhibition: stronger effect = higher value; nuclei count: measured here: cell number, toxicity
[4] = molecular target: Voltage-gated potassium channel subunit beta-2 (Rattus norvegicus) (UniProt P62483); assay: KvBeta enzyme negative modulators, primary screen, biochemical, NADPH fluorescence (AID 622;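 active = fluorescence slope higher than the sample average by over 3 SD, cut at about -0.22 in these data, passing the limit was not always enough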;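 also: slope of raw intensity against log time taken from 70 to 1610 s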); details: recombinant KvBeta, 4-cyanobenzaldehyde reduction, at 10 µM, stronger effect = higher value
Voltage-gated potassium channel subunit beta-2 (Rattus norvegicus), sequence (P62483 whole entry, looked up): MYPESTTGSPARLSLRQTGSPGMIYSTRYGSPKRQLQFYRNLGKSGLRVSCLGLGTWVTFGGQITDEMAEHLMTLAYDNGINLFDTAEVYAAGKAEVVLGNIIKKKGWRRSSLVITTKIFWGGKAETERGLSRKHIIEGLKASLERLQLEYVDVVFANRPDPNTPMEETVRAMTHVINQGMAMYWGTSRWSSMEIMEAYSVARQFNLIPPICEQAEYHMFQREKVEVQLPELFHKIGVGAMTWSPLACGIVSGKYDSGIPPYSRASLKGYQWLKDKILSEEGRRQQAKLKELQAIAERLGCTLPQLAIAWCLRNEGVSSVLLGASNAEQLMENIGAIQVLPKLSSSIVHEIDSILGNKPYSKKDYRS

[5] = molecular target: Voltage-gated potassium channel subunit beta-2 (Rattus norvegicus) (UniProt P62483); assay: KvBeta positive modulators, primary screen, biochemical, NADPH fluorescence (AID 623); details: Recombinant KvBeta, NADPH fluorescence decrease slope, 10 min; at 10 µM; stronger effect = lower value;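 also: fluorescence intensity change per second fitted from 20 to 320 s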
[6] = molecular target: Alpha-2C adrenergic receptor (Homo sapiens) (UniProt P18825); assay: modulators of alpha2C/GIRK thallium flux, primary screen, cell-based, HEK293 alpha2C/GIRK1/2 (AID 624;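 active = fluorescence slope after compound addition differing from the mean of all screened samples at 99.7% confidence, in either direction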;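 also: slope of fluorescence ratio to pre-addition baseline per second over 15 to 24 s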); details: thallium flux BTC fluorescence, at 10 µM, actives lie on both sides
Alpha-2C adrenergic receptor (Homo sapiens), sequence (P18825 whole entry, looked up): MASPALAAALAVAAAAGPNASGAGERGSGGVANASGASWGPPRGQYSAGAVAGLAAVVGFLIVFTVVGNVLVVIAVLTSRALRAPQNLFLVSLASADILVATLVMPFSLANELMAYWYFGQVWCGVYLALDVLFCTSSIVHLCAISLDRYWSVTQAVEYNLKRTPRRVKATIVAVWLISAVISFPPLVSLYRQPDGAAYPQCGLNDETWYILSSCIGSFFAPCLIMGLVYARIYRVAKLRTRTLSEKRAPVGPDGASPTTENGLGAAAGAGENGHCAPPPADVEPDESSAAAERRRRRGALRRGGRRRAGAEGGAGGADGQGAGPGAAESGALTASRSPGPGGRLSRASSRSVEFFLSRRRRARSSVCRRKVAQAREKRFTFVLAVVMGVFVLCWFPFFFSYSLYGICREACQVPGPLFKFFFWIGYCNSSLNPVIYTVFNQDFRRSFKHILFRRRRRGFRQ

[7] = inhibitors of Sendai virus-induced IRF3 signaling, primary screen, TLR/RLR signaling modifier project, cell-based, Sendai virus stimulus, luciferase, 10K MLSCN set (AID 602276;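 active = inhibition at or above 50% at 10 µM; inactive = inhibition below 50%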;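 also: firefly luciferase from ISG56 promoter only with Renilla not read in this screen; 0% = Sendai virus plus DMSO and 100% = medium plus DMSO without virus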); details: HEK293 RL24 IRF3 luciferase reporter, at 10 µM, stronger effect = higher value
[8] = inhibitors of poly I:C-induced TLR3 signaling, primary screen, cell-based, poly I:C stimulus, luciferase, 10K MLSCN set (AID 602277;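 active = inhibition of the reporter signal at or above 50%; inactive = inhibition below 50%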); details: HEK293-TLR3 RL24 IRF3 luciferase reporter, at 10 µM, stronger effect = higher value

Row | Structure (SMILES) | cell count [1] | inhibition [1] | inhibition of aggregation [2] | nuclei count [2] | inhibition [3] | nuclei count [3] | fluorescence slope [4] | NADPH fluorescence slope [5] | slope [6] | inhibition [7] | inhibition [8]
1 | Cc1ccc(NC(=O)CSc2nnc(Cc3cccn3C)n2-c2ccc(F)cc2)cc1 | 562 | 12.9% (inactive) | -6.4% (inactive) | 98.7% | -118% (inactive) | 91.3% | -0.586 (inactive) | -2.1e-06 (inactive) | 0.00658 (inactive) | 8.62% (inactive) | 23.7% (inactive)
2 | COc1cccc(NC(=O)NC2(C(F)(F)F)Oc3ccccc3O2)c1 | 684 | -12.7% (inactive) | 0% (inactive) | 105% | -125% (inactive) | 120% | -0.476 (inactive) | -0.000362 (inactive) | 0.00501 (inactive) | 12.9% (inactive) | 24.9% (inactive)
3 | Cc1nc(C)c(C(=O)C2=C(O)C(=O)N(CCCn3ccnc3)C2c2ccccc2)s1 (stereo not drawn) | 481 | 4% (inactive) | 11.4% (inactive) | 89% | 39.5% (inactive) | 88.2% | -0.394 (inactive) | 1.3e-05 (inactive) | 0.00668 (inactive) | -7.2% (inactive) | -4.54% (inactive)
4 | COc1ccc(N2CCN(C(=O)Cc3ccc(-n4c(=O)[nH]c5ccccc5c4=O)cc3)CC2)cc1 | 660 | -5.8% (inactive) | -41.3% (inactive) | 96.7% | -103% (inactive) | 103% | -0.483 (inactive) | 1.9e-05 (inactive) | 0.00662 (inactive) | 7.13% (inactive) | -1.38% (inactive)
5 | CCOc1ccccc1N(C(=O)Cn1nnnc1-c1ccc(C)o1)C(CC)C(=O)NC(C)(C)C (stereo not drawn) | 663 | 1.6% (inactive) | -4.4% (inactive) | 111% | -61.8% (inactive) | 89.5% | -0.531 (inactive) | -6.1e-06 (inactive) | 0.00561 (inactive) | -5.79% (inactive) | 11.2% (inactive)
6 | CCC(Sc1ncccc1C(=O)O)C(=O)N1CCCC1 (stereo not drawn) | 597 | 10% (inactive) | 32.9% (inactive) | 93.4% | 5% (inactive) | 116% | -0.372 (inactive) | -4.6e-05 (inactive) | 0.00559 (inactive) | 5.91% (inactive) | 15.4% (inactive)
7 | Cc1cc(Nc2ccc(C(=O)O)cc2)n2nc(C)nc2n1 | 822 | 3.9% (inactive) | 9.8% (inactive) | 109% | -13.7% (inactive) | 106% | -0.543 (inactive) | -1.5e-05 (inactive) | 0.00685 (inactive) | 7.19% (inactive) | 21% (inactive)
8 | COCCn1c(C)cc(C(=O)COC(=O)c2n[nH]c3ccccc23)c1C | 330 | 3.7% (inactive) | 2.3% (inactive) | 98.9% | -26.9% (inactive) | 114% | -0.5 (inactive) | -4.3e-05 (inactive) | 0.00592 (inactive) | 71.8% (active) | 49.1% (inactive)
9 | O=C(CSc1nnc(-c2c[nH]c3ccccc23)o1)N(Cc1ccccc1)c1ccc(F)cc1 | 295 | -6.1% (inactive) | 1% (inactive) | 95.3% | -20.3% (inactive) | 119% | -0.6 (inactive) | -2.1e-05 (inactive) | 0.00713 (inactive) | -15.4% (inactive) | -35.1% (inactive)
10 | Cc1ccc2c(c1)CCCN2C(=O)Nc1ccc2c(c1)OCO2 | 365 | -0.8% (inactive) | -9.3% (inactive) | 102% | -34.4% (inactive) | 102% | -0.592 (inactive) | -4.4e-05 (inactive) | 0.00347 (inactive) | 13.6% (inactive) | 14.5% (inactive)
11 | O=C(Cn1nc(Cc2ccncc2)c2ccccc2c1=O)N1CCc2ccccc2C1 | 726 | -7.3% (inactive) | -6.8% (inactive) | 103% | -57.6% (inactive) | 122% | -0.527 (inactive) | -2.1e-05 (inactive) | 0.0064 (inactive) | -3.59% (inactive) | 15.5% (inactive)
12 | Cc1nn(-c2ccc(F)cc2)c2sc(C(=O)O)cc12 | 354 | 4.7% (inactive) | 3.7% (inactive) | 86.9% | -87.2% (inactive) | 117% | -0.447 (inactive) | -0.00011 (inactive) | 0.00627 (inactive) | 13.2% (inactive) | 24% (inactive)
13 | CCCCCc1c(C)nc(SCC(=O)O)[nH]c1=O | 611 | -5.4% (inactive) | 12.9% (inactive) | 97.3% | -31.8% (inactive) | 106% | -0.539 (inactive) | 3.4e-05 (inactive) | 0.00694 (inactive) | -8.6% (inactive) | -1.36% (inactive)
14 | O=C(CSc1nc2ccccc2o1)Nc1ccccc1 | 728 | 11.1% (inactive) | 0.9% (inactive) | 100% | -10.4% (inactive) | 106% | -0.285 (inactive) | -8e-06 (inactive) | 0.00667 (inactive) | -21.3% (inactive) | -87.6% (inactive)
15 | COc1ccc2oc(=O)c(C(=O)N3CCN(c4ccccc4F)CC3)cc2c1 | 365 | -0.4% (inactive) | -3.7% (inactive) | 95.9% | -15.2% (inactive) | 109% | -0.335 (inactive) | 2.4e-05 (inactive) | 0.00535 (inactive) | 16.3% (inactive) | 21.2% (inactive)
16 | COc1ccc(NC(=O)CCc2nc(-c3ccccc3F)no2)cc1 | 729 | -1.7% (inactive) | 30% (active) | 94.6% | -8.4% (inactive) | 115% | -0.47 (inactive) | -2.2e-05 (inactive) | 0.00593 (inactive) | 4.66% (inactive) | 10.4% (inactive)
17 | O=C(Nc1cnn(C23CC4CC(CC(C4)C2)C3)c1)c1cnn2c(C(F)(F)F)cc(-c3ccco3)nc12 | 501 | -8.8% (inactive) | -4.4% (inactive) | 108% | -107% (inactive) | 121% | -0.498 (inactive) | -2.2e-05 (inactive) | 0.00429 (inactive) | 8.99% (inactive) | -44.9% (inactive)
18 | O=C(OCc1ccccc1F)c1ccc2c(c1)OCCO2 | 372 | 3.4% (inactive) | -14.1% (inactive) | 103% | -0.9% (inactive) | 90.8% | -0.448 (inactive) | -8.7e-06 (inactive) | 0.00627 (inactive) | -0.266% (inactive) | -113% (inactive)
19 | Cc1ccccc1N1C(N)=NC(N)=NC1(C)C | 635 | -9.8% (inactive) | 0.5% (inactive) | 103% | -6.8% (inactive) | 110% | -0.584 (inactive) | -1.3e-05 (inactive) | 0.00605 (inactive) | 4.23% (inactive) | 5.9% (inactive)
20 | CCOC(=O)c1ccccc1NC(=O)c1ccc2c(=O)n3c(nc2c1)CCCCC3 | 472 | 15.6% (inactive) | 9.6% (inactive) | 114% | -28.3% (inactive) | 81.5% | -0.399 (inactive) | -1.5e-05 (inactive) | 0.00636 (inactive) | 2.48% (inactive) | 32.9% (inactive)
21 | CC1(C)CC(=O)C2=C(C1)NC(=O)CC2C(=O)NCc1ccc(F)cc1 (stereo not drawn) | 533 | -11.5% (inactive) | -1.8% (inactive) | 86.7% | 3.2% (inactive) | 87.8% | -0.342 (inactive) | -4.7e-05 (inactive) | 0.00523 (inactive) | 7.38% (inactive) | 5.77% (inactive)
22 | CN1C(=O)CCC1(O)c1ccccc1 (stereo not drawn) | 565 | -9.2% (inactive) | 18.6% (inactive) | 54.1% | -51.3% (inactive) | 103% | -0.392 (inactive) | 1.8e-06 (inactive) | 0.00341 (inactive) | 11.4% (inactive) | 38.2% (inactive)
23 | Cc1cc(NC(=O)COc2cccc(Oc3ccccc3)c2)no1 | 327 | -0.9% (inactive) | -11.4% (inactive) | 80.8% | -61% (inactive) | 106% | -0.375 (inactive) | -7.6e-05 (inactive) | 0.0048 (inactive) | 10.8% (inactive) | 30.5% (inactive)
24 | O=c1[nH]c(SCc2ccccc2Cl)nc2c1CCCC2 | 447 | -14.3% (inactive) | 36.1% (inactive) | 77.2% | -49.4% (inactive) | 111% | -0.295 (inactive) | -2.4e-06 (inactive) | 0.00421 (inactive) | 10.6% (inactive) | 4.88% (inactive)
25 | O=C(NCc1ccc(F)cc1)c1cc2ccccn2n1 | 589 | 4.4% (inactive) | 6% (inactive) | 97% | -1% (inactive) | 107% | -0.601 (inactive) | -3.6e-05 (inactive) | 0.00683 (inactive) | 1.23% (inactive) | -17.7% (inactive)
26 | CCN(Cc1cc2ccccc2[nH]c1=O)S(=O)(=O)c1ccccc1 | 642 | 7.5% (inactive) | 9.9% (inactive) | 104% | 38.9% (inactive) | 104% | -0.627 (inactive) | 1.2e-05 (inactive) | 0.00647 (inactive) | 12.2% (inactive) | 5.79% (inactive)
27 | CCOC(=O)Nc1ccc(NS(=O)(=O)c2ccc(C)cc2)cc1 | 342 | -0.8% (inactive) | -13.3% (inactive) | 114% | -108% (inactive) | 134% | -0.507 (inactive) | 8.9e-06 (inactive) | 0.00595 (inactive) | 1.72% (inactive) | 9.39% (inactive)
28 | CCC(C)NC(=O)c1cc(CC(C)C)on1 (stereo not drawn) | 880 | 3.5% (inactive) | 21.8% (inactive) | 80.5% | -78.2% (inactive) | 127% | -0.61 (inactive) | -1.9e-05 (inactive) | 0.00602 (inactive) | -59.4% (inactive) | -111% (inactive)
